Screens deposited in PubChem BioAssay by National Center for Advancing Translational Sciences (NCATS).
Hits are enriched below; roughly 12% of the tested compounds scored in any of these assays.
Sfp inh = inhibitors of Bacillus subtilis Sfp phosphopantetheinyl transferase. Biochemical Sfp PPTase activity, qHTS. Potency, µM, for inactives: largest response in the series, negative = inhibition, actives largely listed as inhibitors. Q9F4F7. actives 3.5% (n = 310,000). AID 1490;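 further: the enzyme is Sfp with the accession as filed and its product quenches rhodamine fluorescence; 0% = enzyme reaction without inhibitor and -100% = no enzyme wells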
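After 15 min at room temperature with compound, 15 nM Sfp received 5 uM rhodamine-CoA plus 12.5 uM BHQ-2-ybbR (50 mM Hepes pH 7.6, 10 mM MgCl2). Rate came from the fluorescence difference over 30 min, ex 525/em 598 nm.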
L3MBTL1 block = inhibitors of human L3MBTL1 | Q9Y468 | AlphaScreen L3MBTL1–H3K9me1 peptide binding | Potency, µM (titrated, usually from 57.1 µM), without a hit: top-dose activity, negative = inhibition, hits mostly inhibitors | actives 0.66% (n = 230,000) | AID 485360; further: on the % scale 0 is the no-effect control and ±100 the full control effect; nearly all actives have a fitted effect of over 60% in size
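L3MBTL1 (50 nM) pre-complexed 30 min with biotinylated H3(1-15)K9me1 peptide (75 nM), then compounds added for 30 min at room temperature; AlphaScreen streptavidin donor/nickel chelate acceptor beads (10 ug/mL final) read after 30 min dark incubation.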
BAZ2B inh = blocks human BAZ2B | Q9UIF8 | Potency, µM (titrated, usually from 114 µM), for inactives: at the top dose activity change, negative = inhibition, actives largely listed as inhibitors | actives 4.4% (n = 360,000) | AlphaScreen BAZ2B-H3K14Ac peptide displacement; further: on the % scale 0 is the no-effect control and ±100 the full control effect; nearly all actives have a fitted effect of over 60% in size
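Inhibition is scored as reduced AlphaScreen emission. The BAZ2B/b-H3(5-23)K14Ac complex (50 nM each) in PBS pH 7.4, 0.01% Tween-20 meets compound (up to 110 uM) for 30 min at RT before bead addition.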
JMJD2A Tudor inh = inhibitors of human JMJD2A Tudor domain; Potency, µM (top dose mostly 114 µM), for inactives: top-dose activity change, negative = inhibition, most hits filed as inhibitors; actives 4.4% (n = 390,000); O75164; AlphaScreen JMJD2A-Tudor / H3K4me3 peptide binding; further: on the % scale 0 is the no-effect control and ±100 the full control effect; nearly all actives have a fitted effect of over 50% in size
G9a inh = blocks human histone lysine methyltransferase G9a; actives 8.8% (n = 350,000); AID 504332; Potency, µM (titrated, usually from 102 µM), for the others: at the top dose activity, negative = inhibition, actives largely listed as inhibitors; G9a H3K9 monomethylation, AlphaScreen, 2 h; further: on the % scale 0 is the no-effect control and ±100 the full control effect; nearly all actives have a fitted effect of over 75% in size
Target sequence (Q96KQ7 913-1193 limits assumed): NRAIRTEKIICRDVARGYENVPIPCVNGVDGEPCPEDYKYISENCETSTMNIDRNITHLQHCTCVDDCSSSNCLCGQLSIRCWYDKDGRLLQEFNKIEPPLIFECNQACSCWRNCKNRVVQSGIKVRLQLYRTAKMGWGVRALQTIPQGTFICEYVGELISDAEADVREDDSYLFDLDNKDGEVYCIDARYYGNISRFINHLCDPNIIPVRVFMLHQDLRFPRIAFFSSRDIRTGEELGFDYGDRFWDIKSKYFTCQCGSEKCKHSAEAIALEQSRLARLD
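Signal arises when biotinylated H3K9 peptide, once monomethylated, bridges streptavidin donor and antibody-captured acceptor beads. Enzyme at 20 nM was preincubated 15 min with test compounds; peptide 500 nM and SAM 20 uM then reacted for 2 h.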
HP1b binding inh = HP1-beta chromodomain-methylated histone interaction inhibition; AlphaScreen HP1-beta / biotin-H3K9me3 peptide binding; Potency, µM (top dose mostly 114 µM), without a hit: top-dose activity change, negative = inhibition, usual class: inhibitors; P83916; actives 0.56% (n = 390,000); further: nearly all actives have a fitted effect of over 70% in size
Target sequence (P83916 whole entry, looked up): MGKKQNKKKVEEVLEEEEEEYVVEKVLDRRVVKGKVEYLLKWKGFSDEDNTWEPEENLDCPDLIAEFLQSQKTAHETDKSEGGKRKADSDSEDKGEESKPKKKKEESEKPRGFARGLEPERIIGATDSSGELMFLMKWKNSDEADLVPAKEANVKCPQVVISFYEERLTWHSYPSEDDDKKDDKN
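HP1-beta protein (50 nM final) preincubated 30 min at room temperature with biotinylated H3(1-18)K9me3 peptide (50 nM) in PBS pH 7.4, 0.01% Tween-20, then compound added for 30 min. AlphaScreen streptavidin donor/nickel chelate acceptor beads (10 ug/mL final), 30 min dark, luminescence read.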
Starred values were filed as active, the others as inactive; [ ] = another dose, or the depositor's remark. The call rests on the fitted dose curve; in most records, active means well fitted curve in the direction sought with a large enough effect; inconclusive means small, poorly fitted or top-dose-only effect, or another doubt; inactive means no such curve, though single readings can be large; an effect the other way counts as inactive or inconclusive. Potency means the concentration at half of the fitted maximal effect.

For CCOC(=O)c1c(-c2cccc([N+](=O)[O-])c2)csc1NC(=O)C1CC1 the results were Sfp inh -6%, L3MBTL1 block -11%, BAZ2B inh -36%, JMJD2A Tudor inh -28%, G9a inh -11%[2.33 µM] and HP1b binding inh -9%.
`Cc1cccc(NC(=S)NC(=O)/C=C/c2ccco2)c1` gave Sfp inh inconclusive, L3MBTL1 block -27%, BAZ2B inh 45µM*, JMJD2A Tudor inh inconclusive, G9a inh 25µM* and HP1b binding inh inconclusive.
`CCOc1ccc(/C=N/NC(=O)CN2CCCCC2)cc1OCC` gave Sfp inh 21%, L3MBTL1 block -25%, BAZ2B inh inconclusive, JMJD2A Tudor inh -11%, G9a inh -1% and HP1b binding inh 25%.
Screening COc1cc2c(cc1OC)C(c1ccc(Cl)cc1)N(c1ccc(C)c(F)c1)C(=O)C2 (stereo unspecified) returned BAZ2B inh -34%, JMJD2A Tudor inh inconclusive, G9a inh -22%[59 µM] and HP1b binding inh 3%.
For NC(=O)c1ccsc1NC(=O)CCS(=O)(=O)c1ccc(Cl)cc1 the results were L3MBTL1 block -5%, BAZ2B inh 1%, JMJD2A Tudor inh -19%, G9a inh 35µM* and HP1b binding inh 27%.
`CCOC(=O)c1nn(-c2ccccc2C)c(=O)c(C#N)c1C` gave Sfp inh 0%, BAZ2B inh 6%, JMJD2A Tudor inh -5%, G9a inh 89µM* and HP1b binding inh 21%.
`Cc1ccn(-c2ccc(NC(=O)c3cccs3)cc2)n1` gave Sfp inh 24%, BAZ2B inh 3%, JMJD2A Tudor inh -10%, G9a inh 71µM* and HP1b binding inh 7%.
For CCOC(=O)N1CCN(c2nc(-c3ccc(Cl)cc3)cs2)CC1 the results were Sfp inh inconclusive, L3MBTL1 block -5%, BAZ2B inh -13%, JMJD2A Tudor inh -7%, G9a inh 11µM* and HP1b binding inh 55%.
Screening Cc1cc2oc(=O)cc(-c3ccccc3)c2c(C)c1-c1ccc(C#N)cc1 returned Sfp inh -2%, L3MBTL1 block 1%, JMJD2A Tudor inh -24%, G9a inh 27% and HP1b binding inh 23%.
Screening CCn1c(=O)n(C2=C(CO)CN(CC3CCCCCCC3)CC2)c2ccccc21 returned Sfp inh -1%.
`CCCSc1nc(=O)c2c(n1C)NC(=O)CC2c1cccc(F)c1F` (stereo unspecified) gave BAZ2B inh 2%, JMJD2A Tudor inh -11%, G9a inh 7%[59 µM] and HP1b binding inh 41%.
COc1cc(OC)c(NC(=O)Nc2cc(C)on2)cc1Cl was read as Sfp inh 12%.
Screening S=c1[nH]nc(-c2ccco2)n1-c1ccccc1Cl returned Sfp inh -7%, L3MBTL1 block -7%, BAZ2B inh -21%, JMJD2A Tudor inh 5µM*, G9a inh inconclusive and HP1b binding inh 14%.
CCCCCC(=O)/C=C/[C@@H]1[C@@H](C/C=C\CCCC(=O)O)[C@@H](O)C[C@H]1O was read as Sfp inh -4%.
For O=C(COC(=O)Cc1ccc(F)cc1)Nc1ccc2[nH]c(=O)[nH]c2c1 the results were L3MBTL1 block 1%, BAZ2B inh -2%, JMJD2A Tudor inh -25%, G9a inh 50µM* and HP1b binding inh 11%.
For Cc1cccc(OCc2cc(=O)n3c(-c4ccccc4)csc3n2)c1C the results were BAZ2B inh -22%, JMJD2A Tudor inh -19%, G9a inh 9%[59 µM] and HP1b binding inh 32%.
`CCOC(=O)c1cc(C#N)c(N2CCN(c3ccc(OC)cc3)CC2)[nH]c1=O` gave Sfp inh 5%, L3MBTL1 block -1%, BAZ2B inh inconclusive, JMJD2A Tudor inh -27%, G9a inh 5µM* and HP1b binding inh 5%.
For CC1=NN(c2ccccc2)C(=O)/C1=C\N(O)c1ccccc1 the results were Sfp inh -5%, L3MBTL1 block -1%, BAZ2B inh -11%, JMJD2A Tudor inh inconclusive and HP1b binding inh 30%.
For Cc1ccc2c(C)ccc(O)c2n1 the results were Sfp inh 45µM*, BAZ2B inh inconclusive, JMJD2A Tudor inh -7%, G9a inh 3.5µM* and HP1b binding inh 5%.
For COC(=O)c1ccc(/C=C2\SC(=S)N(CCCC(=O)NCCCN3CCOCC3)C2=O)cc1 the results were Sfp inh -3%, BAZ2B inh inconclusive, JMJD2A Tudor inh -33%, G9a inh inconclusive and HP1b binding inh 71µM*.
`C#CCOCCOCCOCCNc1nc(N2CCN(C(=O)[C@H]([C@@H](C)CC)n3cc([C@@H](N)Cc4ccc(O)cc4)nn3)CC2)nc(N2CCN(C(=O)[C@H](Cc3cc4ccccc4[nH]3)n3cc([C@@H](N)C(C)CC)nn3)CC2)n1` (stereo partly specified) gave Sfp inh -15%, L3MBTL1 block inconclusive, BAZ2B inh inconclusive and G9a inh inconclusive.
`CCCCn1c(=NC(=O)C(C)(C)Oc2ccc(Cl)cc2)c(C(=O)OCC)cc2c(=O)n3ccccc3nc21` gave BAZ2B inh 5%, JMJD2A Tudor inh 1%, G9a inh 3%[59 µM] and HP1b binding inh 52%.
For COc1ccc(N(CC(=O)NCCc2ccccc2)C(=O)CCC(=O)Nc2nccs2)cc1 the results were Sfp inh 11%, BAZ2B inh -2%, JMJD2A Tudor inh -8%, G9a inh 56µM* and HP1b binding inh inconclusive.
`COc1ccc(C2C=C(c3ccccc3)Nc3nc(NC(=O)/C=C/c4ccc(Cl)cc4)nn32)cc1` (stereo unspecified) gave BAZ2B inh -2%, JMJD2A Tudor inh 6%, G9a inh inconclusive and HP1b binding inh 35%.
For CCOC(=O)N1CCN(C(=S)NC(=O)c2ccnn2C)CC1 the results were Sfp inh inconclusive, L3MBTL1 block -8%, BAZ2B inh -28%, JMJD2A Tudor inh inconclusive, G9a inh 20µM* and HP1b binding inh -11%.
Screening CSc1ccc(-c2nc3cnccn3c2Nc2ccc3c(c2)OCO3)cc1 returned Sfp inh inconclusive, BAZ2B inh 11µM*, JMJD2A Tudor inh inconclusive, G9a inh 45µM* and HP1b binding inh 45µM*.
`CC(=O)Nc1cccc(NC(=S)Nc2ccc(F)c(Cl)c2)c1` gave Sfp inh 35µM*, L3MBTL1 block -6%, BAZ2B inh -20%, JMJD2A Tudor inh -34%, G9a inh inconclusive and HP1b binding inh 12%.
